Of roughly 8,800 targets only a part is listed; those with a hit were picked by preference. About 0.5% of all pairs of compound and target were hits.
Legend:
Assay in all cases: log2 fold change, soluble protein after heating vs DMSO (PISA); higher = thermal stabilisation; K562 lysate, 10 uM; active = over 0.2 and 3.5 SD of the protein, either way, in both replicates (recomputed)
vemurafenib = compound: CCCS(=O)(=O)Nc1ccc(F)c(C(=O)c2c[nH]c3ncc(-c4ccc(Cl)cc4)cc23)c1F [vemurafenib]
Summary of the method: (§1)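 To prepare the extract, K562 pellets were dounce-homogenised in PBS pH 7.4 with 1 mM MgCl2, giving crude material at 1 mg/mL protein. This was treated with 10 μM compound for 30 min, then heated in aliquots for 3 min over 48°C-58°C before pooling and addition of NP-40 to 0.5% at 4°C. Centrifugation at 21,000xg for 90 min left soluble protein in the supernatant, which TMTpro 16plex LC-MS/MS quantified with equalised channel sums. Results are log-two fold changes in thermal stability compared with solvent controls, from duplicates.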

[1] = compound: CCCS(=O)(=O)Nc1ccc(F)c(C(=O)c2c[nH]c3ncc(Cl)cc23)c1F
Summary of the method: as §1

barasertib = compound: CCN(CCCOc1ccc2c(Nc3cc(CC(=O)Nc4cccc(F)c4)[nH]n3)ncnc2c1)CCOP(=O)(O)O [barasertib]
Summary of the method: as §1

[2] = compound: CC[C@@H]1C(=O)N(C)c2cnc(Nc3ccc(C(=O)NC4CCN(C)CC4)cc3OC)nc2N1C1CCCC1
Summary of the method: as §1

volasertib = compound: CC[C@@H]1C(=O)N(C)c2cnc(Nc3ccc(C(=O)N[C@H]4CC[C@H](N5CCN(CC6CC6)CC5)CC4)cc3OC)nc2N1C(C)C [volasertib]
Summary of the method: as §1

[3] = compound: CCn1c(C(=O)N(C2CC2)C2CC2)cc2c3c(ncn3C)c(Nc3cc(C)n(C)n3)nc21
Summary of the method: as §1

[4] = compound: CCn1cc(-c2ccnc3[nH]c(-c4cccc(CN(C)C)c4)cc23)c(-c2ccc(NC(=O)N(C)C)cc2)n1
Summary of the method: as §1

[5] = compound: CN1CCC(CNc2ccc3ncc(-c4cccc(OC(F)(F)F)c4)n3n2)CC1
Summary of the method: as §1

saracatinib = compound: CN1CCN(CCOc2cc(OC3CCOCC3)c3c(Nc4c(Cl)ccc5c4OCO5)ncnc3c2)CC1 [saracatinib]
Summary of the method: as §1

sotrastaurin = compound: CN1CCN(c2nc(C3=C(c4c[nH]c5ccccc45)C(=O)NC3=O)c3ccccc3n2)CC1 [sotrastaurin]
Summary of the method: as §1

alvocidib = compound: CN1CC[C@H](c2c(O)cc(O)c3c(=O)cc(-c4ccccc4Cl)oc23)[C@H](O)C1 [alvocidib]
Summary of the method: as §1

Tubastatin A = compound: CN1CCc2c(c3ccccc3n2Cc2ccc(C(=O)NO)cc2)C1 [Tubastatin A]
Summary of the method: as §1

[6] = compound: CNC(=O)C1=CC=CC=C1NC2=NC(=NC=C2Cl)NC3=C(C=C(C=C3)N4CCOCC4)OC
Summary of the method: as §1

defactinib = compound: CNC(=O)c1ccc(Nc2ncc(C(F)(F)F)c(NCc3nccnc3N(C)S(C)(=O)=O)n2)cc1 [defactinib]
Summary of the method: as §1

[7] = compound: CNc1nc(-c2ccc3c(N)n[nH]c3c2)cc(N2C[C@@H](C(=O)NC3CCCCC3)CC[C@H]2C)n1
Summary of the method: as §1

encorafenib = compound: COC(=O)N[C@@H](C)CNc1nccc(-c2cn(C(C)C)nc2-c2cc(Cl)cc(NS(C)(=O)=O)c2F)n1 [encorafenib]
Summary of the method: as §1

[8] = compound: COC(=O)[C@H](CCSC)NC(=O)C1=C(C=C(C=C1)NC[C@H](CS)N)C2=CC=CC=C2
Summary of the method: as §1

alisertib = compound: COc1cc(Nc2ncc3c(n2)-c2ccc(Cl)cc2C(c2c(F)cccc2OC)=NC3)ccc1C(=O)O [alisertib]
Summary of the method: as §1

[9] = compound: COc1cc2nc(-c3cc(F)ccc3O)nc(N[C@@H]3CNC[C@H]3C(C)(C)O)c2cc1OC
Summary of the method: as §1

gefitinib = compound: COc1cc2ncnc(Nc3ccc(F)c(Cl)c3)c2cc1OCCCN1CCOCC1 [gefitinib]
Summary of the method: as §1

Measured: log2 fold change

CCNC (UniProt P24863)
inactive: vemurafenib 0.22 | [1] 0.046 | barasertib -0.026 | [2] -0.017 | volasertib -0.079 | [3] 0.029 | [4] -0.211 | [5] 0.135 | saracatinib -0.001 | sotrastaurin -0.062 | alvocidib 0.182 | Tubastatin A -0.079 | [6] -0.018 | defactinib -0.073 | [7] -0.052 | encorafenib 0.041 | [8] 0.039 | alisertib 0.009 | [9] -0.05 | gefitinib 0.017

BAG4 (UniProt O95429)
Chain of UniProt O95429 (O95429 whole entry, looked up): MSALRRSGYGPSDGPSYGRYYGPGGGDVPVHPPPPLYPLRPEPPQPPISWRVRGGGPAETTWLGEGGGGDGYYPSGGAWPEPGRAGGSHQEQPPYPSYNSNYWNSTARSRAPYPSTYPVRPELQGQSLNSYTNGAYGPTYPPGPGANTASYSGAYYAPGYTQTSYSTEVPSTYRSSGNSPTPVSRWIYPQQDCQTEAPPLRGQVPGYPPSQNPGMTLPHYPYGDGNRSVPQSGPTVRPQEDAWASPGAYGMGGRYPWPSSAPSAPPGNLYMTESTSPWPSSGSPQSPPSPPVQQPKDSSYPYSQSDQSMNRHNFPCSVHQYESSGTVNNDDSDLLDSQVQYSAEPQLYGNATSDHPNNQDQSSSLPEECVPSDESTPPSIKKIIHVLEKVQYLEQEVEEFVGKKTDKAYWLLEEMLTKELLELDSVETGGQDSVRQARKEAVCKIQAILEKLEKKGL
inactive: vemurafenib -0.055 | [1] 0 | barasertib 0.048 | [2] 0.004 | volasertib -0.003 | [3] 0.036 | [4] -0.037 | [5] 0.102 | saracatinib 0.018 | sotrastaurin -0.043 | alvocidib 0.04 | Tubastatin A -0.096 | [6] -0.01 | defactinib -0.001 | [7] 0.023 | encorafenib -0.032 | [8] 0.005 | alisertib -0.023 | [9] 0.003 | gefitinib 0.039

CARS isoform 3 (UniProt P49589)
inactive: vemurafenib 0.011 | [1] 0.004 | barasertib -0.032 | [2] -0.01 | volasertib -0.052 | [3] 0.02 | [4] 0.004 | [5] -0.029 | saracatinib 0.005 | sotrastaurin 0.041 | alvocidib 0.006 | Tubastatin A -0.041 | [6] 0.001 | defactinib -0.013 | [7] -0.01 | encorafenib -0.013 | alisertib 0.003 | [9] -0.005 | gefitinib -0.019
active: [8] 0.213

CHCHD1 (UniProt Q96BP2)
inactive: vemurafenib 0.157 | [1] -0.025 | barasertib -0.002 | [2] 0.028 | volasertib -0.001 | [3] -0.075 | [5] -0.338 | saracatinib 0.032 | sotrastaurin 0.16 | alvocidib 0.494 | Tubastatin A 0.046 | [6] 0.028 | defactinib -0.033 | [7] 0.087 | encorafenib -0.018 | [8] -0.042 | alisertib 0.003 | [9] 0.023 | gefitinib 0.228
active: [4] 1.08

CCNH (UniProt P51946)
inactive: vemurafenib -0.025 | [1] 0.001 | barasertib -0.035 | [2] 0.036 | volasertib 0.003 | [3] -0.034 | [4] 0.054 | [5] -0.062 | saracatinib -0.036 | sotrastaurin 0.033 | alvocidib 0.006 | Tubastatin A 0.016 | [6] -0.015 | defactinib 0.026 | [7] -0.018 | encorafenib 0.033 | [8] -0.047 | alisertib -0.005 | [9] -0.007 | gefitinib 0.024

CDC40 (UniProt O60508)
inactive: vemurafenib 0.01 | [1] 0.013 | barasertib -0.016 | [2] -0.105 | volasertib -0.001 | [3] 0.034 | [4] -0.006 | [5] 0.046 | saracatinib -0.056 | sotrastaurin -0.049 | alvocidib 0.016 | Tubastatin A 0.147 | [6] 0.045 | defactinib -0.002 | [7] 0.069 | encorafenib 0.095 | [8] 0.069 | alisertib -0.049 | [9] 0.034 | gefitinib -0.021

BCAR1 isoform 6 (UniProt P56945)
inactive: vemurafenib 0.038 | [1] 0.018 | barasertib 0.015 | [2] -0.065 | volasertib -0.018 | [3] -0.003 | [4] 0.064 | [5] -0.012 | saracatinib 0.032 | sotrastaurin -0.038 | alvocidib 0.074 | Tubastatin A -0.009 | [6] 0.009 | defactinib -0.032 | [7] 0.012 | encorafenib 0.018 | [8] 0.014 | alisertib 0.009 | [9] 0.08 | gefitinib 0.065

BRD4 (UniProt O60885)
active: [2] 0.538 | volasertib 0.217
inactive: vemurafenib 0.049 | [1] 0.016 | barasertib -0.007 | [3] -0.008 | [4] -0.007 | [5] 0.037 | saracatinib -0.025 | sotrastaurin -0.012 | alvocidib -0.003 | Tubastatin A -0.001 | [6] 0.02 | defactinib -0.05 | [7] 0.036 | encorafenib 0 | [8] 0.03 | alisertib 0.038 | [9] -0.03 | gefitinib 0.034

CDKN2AIP (UniProt Q9NXV6)
Chain of UniProt Q9NXV6 (Q9NXV6 whole entry, looked up): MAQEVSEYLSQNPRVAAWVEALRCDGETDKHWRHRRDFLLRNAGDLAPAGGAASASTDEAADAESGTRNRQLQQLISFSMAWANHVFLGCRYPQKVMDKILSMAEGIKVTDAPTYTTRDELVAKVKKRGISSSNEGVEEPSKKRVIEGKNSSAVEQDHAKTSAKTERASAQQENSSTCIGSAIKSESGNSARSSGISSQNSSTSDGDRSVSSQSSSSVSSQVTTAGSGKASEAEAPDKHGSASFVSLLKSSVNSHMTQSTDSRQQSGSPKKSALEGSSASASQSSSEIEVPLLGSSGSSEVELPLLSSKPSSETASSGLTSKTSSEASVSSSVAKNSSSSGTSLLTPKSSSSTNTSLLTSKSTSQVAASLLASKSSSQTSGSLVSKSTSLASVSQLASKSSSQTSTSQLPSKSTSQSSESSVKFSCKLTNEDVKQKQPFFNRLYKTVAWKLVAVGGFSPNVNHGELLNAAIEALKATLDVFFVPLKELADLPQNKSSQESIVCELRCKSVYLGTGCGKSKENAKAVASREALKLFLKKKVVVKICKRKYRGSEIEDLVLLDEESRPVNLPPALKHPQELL
active: [8] 0.236
inactive: vemurafenib 0.017 | [1] 0.022 | barasertib -0.028 | [2] 0.082 | volasertib -0.008 | [3] -0.026 | [4] -0.049 | [5] 0.03 | saracatinib -0.004 | sotrastaurin 0.01 | alvocidib -0.008 | Tubastatin A -0.066 | [6] -0.016 | defactinib -0.011 | [7] 0.054 | encorafenib 0.023 | alisertib 0.021 | [9] -0.003 | gefitinib -0.073

CDS2 (UniProt O95674)
inactive: vemurafenib 0.09 | [1] 0.041 | barasertib 0.027 | [2] 0.026 | volasertib 0.005 | [3] -0.006 | [4] 0.015 | [5] 0.004 | saracatinib -0.053 | sotrastaurin 0.037 | alvocidib -0.037 | Tubastatin A 0.116 | [6] -0.036 | defactinib 0.04 | [7] -0.021 | encorafenib 0.027 | [8] 0.007 | alisertib 0.012 | [9] 0.033 | gefitinib 0

CDK11B (UniProt P21127)
Chain of UniProt P21127 (P21127 whole entry, looked up): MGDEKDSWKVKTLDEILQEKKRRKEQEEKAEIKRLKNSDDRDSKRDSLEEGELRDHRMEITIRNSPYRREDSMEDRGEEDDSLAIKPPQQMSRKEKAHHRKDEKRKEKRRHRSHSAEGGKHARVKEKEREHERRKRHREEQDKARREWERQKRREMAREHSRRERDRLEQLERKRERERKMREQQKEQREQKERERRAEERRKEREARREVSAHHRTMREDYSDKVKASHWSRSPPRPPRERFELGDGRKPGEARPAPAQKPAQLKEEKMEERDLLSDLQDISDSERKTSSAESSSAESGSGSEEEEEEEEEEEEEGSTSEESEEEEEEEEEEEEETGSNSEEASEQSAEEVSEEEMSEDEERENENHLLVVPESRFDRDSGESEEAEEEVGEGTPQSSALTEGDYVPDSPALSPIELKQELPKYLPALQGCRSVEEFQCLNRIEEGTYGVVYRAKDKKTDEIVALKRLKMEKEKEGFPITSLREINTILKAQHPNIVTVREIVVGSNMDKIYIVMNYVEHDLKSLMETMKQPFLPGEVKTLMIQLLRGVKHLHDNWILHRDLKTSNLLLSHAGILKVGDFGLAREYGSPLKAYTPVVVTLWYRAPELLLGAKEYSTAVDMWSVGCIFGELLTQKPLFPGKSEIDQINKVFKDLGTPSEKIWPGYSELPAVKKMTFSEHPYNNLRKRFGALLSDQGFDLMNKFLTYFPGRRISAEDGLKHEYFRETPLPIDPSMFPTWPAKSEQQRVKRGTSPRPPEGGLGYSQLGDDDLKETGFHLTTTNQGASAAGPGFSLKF
inactive: vemurafenib 0.025 | [1] 0.002 | barasertib 0.022 | [2] -0.087 | volasertib -0.057 | [3] 0.029 | [4] -0.047 | [5] -0.048 | saracatinib -0.024 | sotrastaurin 0.01 | Tubastatin A -0.081 | [6] 0.012 | defactinib -0.013 | [7] 0.019 | encorafenib -0.012 | [8] 0.108 | alisertib 0.012 | [9] -0.036 | gefitinib -0.016
active: alvocidib 0.273

CD63 (UniProt P08962)
Chain of UniProt P08962 (P08962 whole entry, looked up): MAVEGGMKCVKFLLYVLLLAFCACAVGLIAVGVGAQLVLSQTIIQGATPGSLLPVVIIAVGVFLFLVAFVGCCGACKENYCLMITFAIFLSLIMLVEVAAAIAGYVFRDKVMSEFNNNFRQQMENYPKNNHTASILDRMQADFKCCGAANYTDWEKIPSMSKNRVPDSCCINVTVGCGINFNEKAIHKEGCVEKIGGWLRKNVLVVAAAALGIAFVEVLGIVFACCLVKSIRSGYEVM
active: [4] -0.593
inactive: vemurafenib -0.079 | [1] 0.084 | barasertib 0.037 | [2] -0.036 | volasertib 0.023 | [3] -0.011 | [5] 0.175 | saracatinib 0.073 | sotrastaurin 0.057 | alvocidib -0.184 | Tubastatin A 0.023 | [6] -0.013 | defactinib 0.089 | [7] -0.101 | encorafenib 0.046 | [8] -0.055 | alisertib 0.01 | [9] -0.02 | gefitinib -0.023

ATM (UniProt Q13315)
Chain of UniProt Q13315 (Q13315 whole entry, looked up): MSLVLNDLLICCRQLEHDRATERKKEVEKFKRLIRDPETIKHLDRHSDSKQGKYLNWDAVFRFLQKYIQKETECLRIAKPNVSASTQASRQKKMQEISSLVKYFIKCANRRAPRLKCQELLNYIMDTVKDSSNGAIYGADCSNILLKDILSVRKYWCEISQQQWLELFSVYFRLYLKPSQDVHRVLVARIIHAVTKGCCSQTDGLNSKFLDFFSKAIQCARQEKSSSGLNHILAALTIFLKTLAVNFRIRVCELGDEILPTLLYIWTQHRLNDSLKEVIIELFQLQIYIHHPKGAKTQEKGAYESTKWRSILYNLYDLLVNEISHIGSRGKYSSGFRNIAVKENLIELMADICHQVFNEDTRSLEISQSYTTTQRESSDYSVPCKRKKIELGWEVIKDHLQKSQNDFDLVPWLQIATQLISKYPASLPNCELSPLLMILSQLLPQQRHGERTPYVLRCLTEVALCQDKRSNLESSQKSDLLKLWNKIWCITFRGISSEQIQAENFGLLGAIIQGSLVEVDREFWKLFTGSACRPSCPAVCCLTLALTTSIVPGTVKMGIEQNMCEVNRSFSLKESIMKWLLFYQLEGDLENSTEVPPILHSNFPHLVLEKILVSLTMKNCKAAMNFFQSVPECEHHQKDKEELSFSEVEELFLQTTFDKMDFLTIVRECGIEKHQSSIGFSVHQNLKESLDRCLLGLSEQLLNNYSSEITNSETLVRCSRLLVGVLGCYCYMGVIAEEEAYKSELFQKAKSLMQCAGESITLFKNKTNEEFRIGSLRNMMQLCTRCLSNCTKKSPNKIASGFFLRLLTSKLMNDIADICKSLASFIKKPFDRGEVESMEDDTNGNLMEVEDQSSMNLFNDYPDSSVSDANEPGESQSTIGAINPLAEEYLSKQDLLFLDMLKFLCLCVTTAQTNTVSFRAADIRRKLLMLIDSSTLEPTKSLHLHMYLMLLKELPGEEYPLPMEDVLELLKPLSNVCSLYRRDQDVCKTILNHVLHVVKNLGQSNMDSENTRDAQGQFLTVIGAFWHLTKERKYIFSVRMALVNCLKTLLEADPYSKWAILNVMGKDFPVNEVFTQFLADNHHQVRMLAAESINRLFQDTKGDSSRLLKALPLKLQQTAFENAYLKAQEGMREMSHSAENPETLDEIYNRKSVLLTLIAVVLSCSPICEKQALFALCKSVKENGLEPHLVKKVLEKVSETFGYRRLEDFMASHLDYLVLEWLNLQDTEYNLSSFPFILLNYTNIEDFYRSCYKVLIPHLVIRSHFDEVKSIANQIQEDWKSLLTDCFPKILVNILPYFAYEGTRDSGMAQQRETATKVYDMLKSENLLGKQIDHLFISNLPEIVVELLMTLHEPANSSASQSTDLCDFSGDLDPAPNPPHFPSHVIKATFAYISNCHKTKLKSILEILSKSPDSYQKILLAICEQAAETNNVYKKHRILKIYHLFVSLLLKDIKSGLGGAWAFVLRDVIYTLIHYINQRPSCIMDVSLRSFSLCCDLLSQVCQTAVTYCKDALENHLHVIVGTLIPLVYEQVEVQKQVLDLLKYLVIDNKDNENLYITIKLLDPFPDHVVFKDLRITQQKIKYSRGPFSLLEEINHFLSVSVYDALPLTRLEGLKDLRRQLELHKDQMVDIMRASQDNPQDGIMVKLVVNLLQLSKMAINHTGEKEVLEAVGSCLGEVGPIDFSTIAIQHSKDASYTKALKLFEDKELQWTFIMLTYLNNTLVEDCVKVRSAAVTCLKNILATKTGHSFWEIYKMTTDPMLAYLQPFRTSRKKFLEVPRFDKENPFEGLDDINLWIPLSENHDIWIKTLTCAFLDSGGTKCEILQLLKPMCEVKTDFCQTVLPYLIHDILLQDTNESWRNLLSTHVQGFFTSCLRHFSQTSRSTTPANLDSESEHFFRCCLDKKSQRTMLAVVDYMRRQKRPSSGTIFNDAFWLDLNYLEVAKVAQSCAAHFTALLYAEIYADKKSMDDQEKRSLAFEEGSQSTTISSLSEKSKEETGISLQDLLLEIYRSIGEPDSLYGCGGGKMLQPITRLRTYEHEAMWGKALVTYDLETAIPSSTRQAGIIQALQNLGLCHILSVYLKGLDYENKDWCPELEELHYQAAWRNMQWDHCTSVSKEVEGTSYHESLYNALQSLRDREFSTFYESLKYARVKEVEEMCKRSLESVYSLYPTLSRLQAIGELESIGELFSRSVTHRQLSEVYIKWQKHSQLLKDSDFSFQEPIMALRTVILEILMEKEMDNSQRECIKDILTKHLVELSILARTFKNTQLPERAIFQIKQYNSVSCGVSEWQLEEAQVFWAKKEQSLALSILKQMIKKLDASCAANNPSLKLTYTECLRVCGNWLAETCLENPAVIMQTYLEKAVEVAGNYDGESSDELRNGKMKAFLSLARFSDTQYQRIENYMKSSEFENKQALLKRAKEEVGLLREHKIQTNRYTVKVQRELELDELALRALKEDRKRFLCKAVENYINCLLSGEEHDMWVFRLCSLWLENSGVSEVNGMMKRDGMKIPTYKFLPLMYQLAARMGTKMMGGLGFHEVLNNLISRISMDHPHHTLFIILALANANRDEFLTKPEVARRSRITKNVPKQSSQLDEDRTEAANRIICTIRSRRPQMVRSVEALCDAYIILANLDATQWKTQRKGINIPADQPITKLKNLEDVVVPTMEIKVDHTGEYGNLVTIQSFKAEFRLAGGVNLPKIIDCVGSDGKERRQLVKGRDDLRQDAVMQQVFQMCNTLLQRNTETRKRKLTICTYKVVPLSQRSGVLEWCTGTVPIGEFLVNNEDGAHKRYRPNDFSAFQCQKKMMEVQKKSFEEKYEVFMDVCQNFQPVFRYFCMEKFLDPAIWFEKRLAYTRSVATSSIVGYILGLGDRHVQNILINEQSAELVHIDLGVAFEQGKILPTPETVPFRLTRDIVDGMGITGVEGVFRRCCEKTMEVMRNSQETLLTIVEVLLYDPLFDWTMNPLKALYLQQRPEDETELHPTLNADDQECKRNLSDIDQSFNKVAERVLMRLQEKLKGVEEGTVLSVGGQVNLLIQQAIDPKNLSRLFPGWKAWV
inactive: vemurafenib -0.063 | [1] -0.004 | barasertib 0.041 | [2] 0.005 | volasertib -0.078 | [3] 0.021 | [4] -0.089 | [5] 0.071 | saracatinib -0.011 | sotrastaurin 0.032 | alvocidib -0.048 | Tubastatin A 0.013 | [6] 0.013 | defactinib 0.105 | [7] -0.005 | encorafenib -0.031 | [8] 0.087 | alisertib -0.01 | [9] 0.078 | gefitinib 0.022

BLOC1S6 (UniProt Q9UL45)
inactive: vemurafenib 0.005 | [1] 0.007 | barasertib -0.012 | [2] 0.013 | volasertib 0.032 | [3] 0.043 | [4] 0.048 | [5] 0.009 | saracatinib -0.034 | sotrastaurin -0.06 | alvocidib -0.028 | Tubastatin A 0.033 | [6] 0.051 | defactinib 0.014 | [7] 0.082 | encorafenib 0.147 | [8] 0.056 | alisertib -0.22 | [9] -0.036 | gefitinib 0.047

BTAF1 (UniProt O14981)
inactive: vemurafenib 0.029 | [1] 0.026 | barasertib 0.029 | [2] -0.029 | volasertib -0.058 | [3] 0.045 | [4] -0.138 | [5] 0.051 | saracatinib 0.008 | sotrastaurin 0.006 | alvocidib -0.001 | Tubastatin A -0.106 | [6] 0.021 | defactinib -0.013 | [7] 0 | encorafenib 0.021 | [8] 0.008 | alisertib 0.018 | [9] -0.008 | gefitinib 0.009

CCNB1 (UniProt P14635)
active: [9] 0.407
inactive: vemurafenib 0.032 | [1] -0.021 | barasertib 0.019 | [2] 0.03 | volasertib -0.043 | [3] -0.031 | [4] -0.023 | [5] -0.012 | saracatinib 0.002 | sotrastaurin -0.038 | alvocidib -0.015 | Tubastatin A 0.021 | [6] -0.003 | defactinib -0.117 | [7] 0.028 | encorafenib 0.029 | [8] -0.023 | alisertib 0 | gefitinib -0.024
